Hits are enriched below; roughly 7.5% of the tested compounds scored in any of these assays.
FLuc counter – counter-screen for miR-21 project: firefly luciferase inhibitors or activators; 6.9% of 360,000 active; P08659; purified FLuc, Km substrates, luminescence inhibition; AID 588342; Potency, µM (doses to about 57.5 µM), hits mostly inhibitors; further: nearly all actives have a fitted effect of over 55% in size
Target sequence (P08659 whole entry, looked up): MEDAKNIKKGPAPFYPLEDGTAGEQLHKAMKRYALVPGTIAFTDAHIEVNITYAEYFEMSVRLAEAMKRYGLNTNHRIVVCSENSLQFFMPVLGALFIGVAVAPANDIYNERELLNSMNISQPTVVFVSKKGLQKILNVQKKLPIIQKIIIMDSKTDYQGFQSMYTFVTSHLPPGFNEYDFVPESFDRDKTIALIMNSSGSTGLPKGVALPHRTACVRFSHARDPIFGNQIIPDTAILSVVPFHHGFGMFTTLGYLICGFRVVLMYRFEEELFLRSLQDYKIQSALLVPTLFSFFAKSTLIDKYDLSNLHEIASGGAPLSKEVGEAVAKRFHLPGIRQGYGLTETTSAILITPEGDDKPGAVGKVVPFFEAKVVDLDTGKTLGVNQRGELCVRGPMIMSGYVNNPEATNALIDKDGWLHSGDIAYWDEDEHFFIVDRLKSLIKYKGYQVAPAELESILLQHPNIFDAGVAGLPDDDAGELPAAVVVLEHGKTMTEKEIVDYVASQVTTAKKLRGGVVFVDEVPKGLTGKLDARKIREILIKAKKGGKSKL
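Biochemical qHTS of compounds, final roughly 60 µM downward over six points, against 10 nM purified firefly luciferase using Km concentrations of substrates (10 uM D-luciferin, 10 uM ATP) in Tris acetate pH 7.5 buffer; luminescence output.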
Luc counter – blocks Kinase-Glo luciferase, a counter-screen artifact; 0.28% of 200,000 active; AID 1379; Potency, µM (doses to about 38.3 µM), actives largely listed as inhibitors; Kinase-Glo luciferase, ATP luminescence, 8 min; Q27757; further: nearly all actives have a fitted effect of over 60% in size
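Recombinant Kinase-Glo luciferase, 10 uM ATP (linear range), luciferin; imidazole pH 7.2 / KCl / MgCl2 / Tween / BSA buffer; 8 min RT; luminescence.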
SMN2 splice up – SMN2 splice variant enhancement. HEK293 SMN2-luciferase splicing reporter, luminescence, 30-36 h. Potency, µM (highest dose often 46.1 µM), actives largely listed as activators. 2.8% of 210,000 active; further: nearly all actives have a fitted effect of over 55% in size
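HEK293 cells carry an SMN2 […]–luciferase reporter in which exon 7 inclusion puts luciferase in frame. Cells were plated 10-12 h before compound addition, then incubated 30-36 h at 37C. ONE-Glo luminescence was read; sodium butyrate at 4.5 mM final served as control.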
NPC1 prom act – NPC1 promoter activation; Potency, µM (titrated, usually from 9.22 µM), hits mostly activators; Huh7 NPC1 promoter luciferase reporter, 24 h; 2.4% of 320,000 active; further: nearly all actives have a fitted effect of over 60% in size
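Luminescence from an NPC1 promoter-driven luciferase reporter in stably transfected Huh7 cells was measured after 24 h compound treatment at 37 °C, followed by 10 min ambient incubation with luciferase detection reagent.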
ELG1 genotoxic – inducers of genotoxicity in HEK293T ELG1-luciferase cells. HEK293T ELG1-luciferase reporter, luminescence, 16 h. Potency, µM (doses to about 46 µM), most hits filed as activators. 1.3% of 330,000 active. AID 504466; further: nearly all actives have a fitted effect of over 60% in size
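Screening used a luciferase reporter fused to human ELG1 in HEK293T cells. Luminescence was read on a CCD plate imager after 16 hr exposure and 30 min ONE-Glo incubation.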
Rab9 promoter act – activates the Rab9 promoter. Huh7 Rab9 promoter-luciferase reporter, luminescence, 24 h. Potency, µM (highest dose often 9.22 µM), hits mostly activators. 2.8% of 320,000 active. AID 485297; further: nearly all actives have a fitted effect of over 60% in size
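Rab9 promoter-driven luciferase in stably transfected Huh7 cells; 1500 cells/well rested 2 h, exposed to compound in DMSO for 24 h at 37 °C, 5% CO2. Luminescence read 10 min after adding luciferase reagent at ambient temperature.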
Large screens that a line does not name were inactive. The call rests on the fitted dose curve; in most records, active means well fitted curve in the direction sought with a large enough effect; inconclusive means small, poorly fitted or top-dose-only effect, or another doubt; inactive means no such curve, though single readings can be large; an effect the other way counts as inactive or inconclusive.

COc1ccc(-[n+]2c(C)cc(/C=C3\Sc4ccccc4N3C)cc2C)cc1	FLuc counter 19µM
O=C(Cc1ccc(F)cc1)Nc1cccc(-c2cn3c(n2)SCC3)c1	FLuc counter inconclusive
COC(=O)c1ccc([C@@H]2C[C@H]3CN(Cc4cccnc4)C(=O)[C@]34CCCN24)cc1	none (no result: SMN2 splice up)
c1ccc(-c2cnc(-c3cccnc3)o2)cc1	FLuc counter 15µM, NPC1 prom act inconclusive, ELG1 genotoxic inconclusive, Rab9 promoter act inconclusive
CC1CCCCN1C(=O)c1cc(-c2ccc(Br)cc2)on1 (configuration not stated)	FLuc counter inconclusive (no result: Luc counter, NPC1 prom act, ELG1 genotoxic, Rab9 promoter act)
Cc1cccc(N2CCN(C(=O)c3ccc(NC(=O)c4nsc5ccccc45)cc3)CC2C)c1 (configuration not stated)	FLuc counter 4.78µM (no result: Luc counter, SMN2 splice up, NPC1 prom act, ELG1 genotoxic, Rab9 promoter act)
COc1ccc2[nH]c3c(c2c1)CCN1C(=O)N([C@@H](C)C(=O)NCc2ccc(C)cc2)C(=O)[C@]31C	none (no result: Luc counter, SMN2 splice up)
Cc1cc(NC(=O)c2ccco2)ncc1NC(=O)Cc1ccccc1	FLuc counter 17µM, NPC1 prom act inconclusive, Rab9 promoter act 3.2µM
O=C(NCCc1ccc(F)cc1)c1ccncc1	none (no result: Luc counter, SMN2 splice up)
Cc1cc(C)c(S(=O)(=O)Nc2ccc(-c3ccc(N4CCCCCC4)nn3)cc2)cc1C	none (no result: Luc counter, SMN2 splice up, NPC1 prom act, ELG1 genotoxic, Rab9 promoter act)
CN(C)c1ccc(-c2cc(NCc3cccnc3)ncn2)cc1	SMN2 splice up 10µM (no result: FLuc counter, NPC1 prom act, ELG1 genotoxic, Rab9 promoter act)
c1ccc(-n2ncc3c(NCc4ccccn4)ncnc32)cc1	FLuc counter inconclusive, ELG1 genotoxic inconclusive
COc1ccccc1NC(=O)Nc1ccc2c(c1)nc(C)n2C	FLuc counter 1.5µM, Luc counter inconclusive, SMN2 splice up 13µM, NPC1 prom act 0.63µM, ELG1 genotoxic inconclusive, Rab9 promoter act 0.56µM
O=C(Nc1ccc(OCC(=O)N2CCOCC2)cc1)c1ccccc1Cl	FLuc counter 1.7µM, ELG1 genotoxic inconclusive (no result: Luc counter, SMN2 splice up)
COc1cc(C(CC(=O)O)n2cnnn2)ccc1OC(C)C (configuration not stated)	none (no result: SMN2 splice up)
CSc1nn2c(C(F)(F)F)cc(C(F)(F)F)nc2c1C(=O)O	none (no result: Luc counter, SMN2 splice up)
CNC(=S)NCCc1ccccc1	none (no result: Luc counter, SMN2 splice up)
CCOc1cc(/C=C2\COc3ccccc3C2=O)ccc1OCC(=O)N(C)C	none (no result: Luc counter, SMN2 splice up)
CCOC(=O)c1cc2c(nc1NC(=S)Nc1ccccc1)CC(C)(C)OC2	none
Cc1ccc(C(=O)/C=C/Nc2cccc(O)c2)cc1	FLuc counter 0.38µM, Luc counter inconclusive, SMN2 splice up 25µM, ELG1 genotoxic 4.1µM, Rab9 promoter act inconclusive
CCOC(=O)N1CCC(N2C(=O)c3ccc(C(=O)Nc4ccc(OC)cc4)cc3C2=O)CC1	none (no result: Luc counter, SMN2 splice up)
CCn1c(C)cc(/C=C2/NC(=O)N(c3ccccc3)C2=O)c1C	FLuc counter 7.6µM, SMN2 splice up 11µM, NPC1 prom act 3.2µM, ELG1 genotoxic inconclusive, Rab9 promoter act 1.4µM
Cc1ccc(NC(=O)CCCCCN2C(=O)[C@@H]3Cc4ccccc4CN3C2=O)c(Cl)c1	none (no result: Luc counter, SMN2 splice up)
O=C(CSc1nnc2ccccn12)c1ccc2c(c1)OCCO2	FLuc counter 4.78µM, SMN2 splice up 11.2µM, NPC1 prom act 1.12µM, ELG1 genotoxic 2.91µM, Rab9 promoter act 1µM
CC12CC3CC(C)(C1)CC(C(=O)NCc1cccnc1)(C3)C2	none (no result: Luc counter, SMN2 splice up)
CCOc1ccc(Nc2nc(-c3cccc(Cl)c3)c3c(n2)-c2ccccc2OC3)cc1	FLuc counter 12µM (no result: Luc counter, SMN2 splice up, NPC1 prom act, ELG1 genotoxic, Rab9 promoter act)
C=Cc1ncc(OC)c2c1[nH]c1ccccc12	none (no result: Luc counter, SMN2 splice up)
COc1ccc(C(=O)/C=C2\Sc3ccccc3N2C)cc1	FLuc counter 1.2µM, SMN2 splice up 7.94µM, NPC1 prom act 0.708µM, ELG1 genotoxic 1.64µM, Rab9 promoter act 0.891µM
COc1cc(C(=O)Nc2cccc(-c3cn4cccnc4n3)c2)cc(OC)c1OC	FLuc counter inconclusive
Cc1cc(C(=O)N2CCCc3ccccc32)ccc1[N+](=O)[O-]	none (no result: Luc counter, SMN2 splice up)
Nc1c(C(=O)N/N=C/c2ccc(Cl)cc2)cnn1-c1ccccc1	Rab9 promoter act inconclusive (no result: Luc counter, SMN2 splice up)
CCN(CC)c1ccc2cc(-c3nnc(-c4ccccc4)o3)c(=O)oc2c1	FLuc counter inconclusive, SMN2 splice up 11.2µM, NPC1 prom act 2.82µM, ELG1 genotoxic inconclusive, Rab9 promoter act inconclusive
Cc1ccc(-c2oc3ccccc3c(=O)c2O)cc1	FLuc counter inconclusive, ELG1 genotoxic 23µM
COc1ccc2cc3cc(C(=O)N4CCN(C5CCCCC5)CC4)oc3nc2c1	none (no result: Luc counter, SMN2 splice up)
O=C(Nc1nnc(SCC(=O)N2CCCCC2)s1)c1ccccc1F	FLuc counter 24µM (no result: Luc counter, SMN2 splice up)
COc1ncc2nc(CCc3ccccc3)c(=O)n(C)c2n1	SMN2 splice up 14.1µM (no result: FLuc counter, NPC1 prom act, ELG1 genotoxic, Rab9 promoter act)
CCOC(=O)c1cccc(NC(=O)c2cc3ccccc3o2)c1	FLuc counter 5.4µM, NPC1 prom act inconclusive, Rab9 promoter act 1.3µM (no result: Luc counter, SMN2 splice up)
CCOc1ccc(/C=N/NC(=O)c2[nH]ncc2Br)c(O)c1	FLuc counter 2.1µM, Luc counter 11µM, SMN2 splice up 3.5µM, NPC1 prom act inconclusive, ELG1 genotoxic inconclusive, Rab9 promoter act inconclusive
Nc1c(Cl)ncnc1N/N=C/c1ccc2ccccc2n1	FLuc counter 4.8µM, NPC1 prom act inconclusive, ELG1 genotoxic inconclusive, Rab9 promoter act inconclusive
Cc1ccc(NC(=O)c2noc3c2CCc2ccccc2-3)cc1	FLuc counter 7.6µM, SMN2 splice up inconclusive, NPC1 prom act 4µM, ELG1 genotoxic 21µM, Rab9 promoter act 2.8µM
O=C(NCc1ccco1)c1ccc2c(c1)C(=O)c1ccccc1-2	FLuc counter inconclusive, ELG1 genotoxic 15µM
COc1ccc(S(=O)(=O)Nc2cccc(-c3ccc(N4CCOCC4)nn3)c2)cc1F	FLuc counter 6.7µM (no result: Luc counter, SMN2 splice up, NPC1 prom act, ELG1 genotoxic, Rab9 promoter act)
Cc1ccc(C(=O)Nc2ncc(C)s2)o1	FLuc counter 10.7µM, Luc counter inconclusive, SMN2 splice up 12.6µM, NPC1 prom act 3.16µM, ELG1 genotoxic inconclusive, Rab9 promoter act 3.98µM

Screening data: PubChem, National Center for Advancing Translational Sciences (NCATS)
